In ChEMBL document CHEMBL2218924, “A broad activity screen in support of a chemogenomic map for kinase signalling research and drug discovery” (Biochem J, 2013) one finds residual activity data, which are given here for 26 compounds.

For assay [1], the target named is T1, Testis-specific serine/threonine-protein kinase 1 (Homo sapiens) (UniProt Q9BXA7).
T1 sequence (whole entry): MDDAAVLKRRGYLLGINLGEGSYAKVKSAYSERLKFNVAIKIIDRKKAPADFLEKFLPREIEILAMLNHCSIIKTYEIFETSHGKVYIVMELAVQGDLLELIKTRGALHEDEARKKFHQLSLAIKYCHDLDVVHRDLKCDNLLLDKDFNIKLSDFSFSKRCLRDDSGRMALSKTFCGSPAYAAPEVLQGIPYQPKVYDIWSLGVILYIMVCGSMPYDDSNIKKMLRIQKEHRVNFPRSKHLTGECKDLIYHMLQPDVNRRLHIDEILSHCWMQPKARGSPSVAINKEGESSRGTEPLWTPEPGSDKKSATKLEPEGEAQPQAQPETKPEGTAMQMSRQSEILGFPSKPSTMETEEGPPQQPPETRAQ
Particulars: at 1 µM.

For assay [2], the target named is T1, Testis-specific serine/threonine-protein kinase 1 (Homo sapiens). The note with it: at 10 µM.
The target of assay [3] is T2, Testis-specific serine/threonine-protein kinase 2 (Homo sapiens) (UniProt Q96PF2).
T2 sequence (whole entry): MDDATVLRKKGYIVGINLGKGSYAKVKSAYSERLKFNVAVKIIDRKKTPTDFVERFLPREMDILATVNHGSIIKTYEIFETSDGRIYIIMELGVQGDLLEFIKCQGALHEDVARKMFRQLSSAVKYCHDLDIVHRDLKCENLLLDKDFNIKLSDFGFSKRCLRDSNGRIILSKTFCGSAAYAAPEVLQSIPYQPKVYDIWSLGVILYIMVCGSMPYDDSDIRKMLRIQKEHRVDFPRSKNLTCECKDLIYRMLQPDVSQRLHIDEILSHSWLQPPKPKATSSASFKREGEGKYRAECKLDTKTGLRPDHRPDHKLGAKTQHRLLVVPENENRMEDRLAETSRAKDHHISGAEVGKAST
The note with it: at 10 µM.

Assay [4] addresses Angiopoietin-1 receptor (Homo sapiens) (UniProt Q02763). The note with it: at 1 µM.
Assay [5] has the same target. Particulars: at 10 µM.
For assay [6], the target named is High affinity nerve growth factor receptor (Homo sapiens) (UniProt P04629). Particulars: at 1 µM.
Chain of High affinity nerve growth factor receptor (Homo sapiens) (P04629 33-796 limits assumed): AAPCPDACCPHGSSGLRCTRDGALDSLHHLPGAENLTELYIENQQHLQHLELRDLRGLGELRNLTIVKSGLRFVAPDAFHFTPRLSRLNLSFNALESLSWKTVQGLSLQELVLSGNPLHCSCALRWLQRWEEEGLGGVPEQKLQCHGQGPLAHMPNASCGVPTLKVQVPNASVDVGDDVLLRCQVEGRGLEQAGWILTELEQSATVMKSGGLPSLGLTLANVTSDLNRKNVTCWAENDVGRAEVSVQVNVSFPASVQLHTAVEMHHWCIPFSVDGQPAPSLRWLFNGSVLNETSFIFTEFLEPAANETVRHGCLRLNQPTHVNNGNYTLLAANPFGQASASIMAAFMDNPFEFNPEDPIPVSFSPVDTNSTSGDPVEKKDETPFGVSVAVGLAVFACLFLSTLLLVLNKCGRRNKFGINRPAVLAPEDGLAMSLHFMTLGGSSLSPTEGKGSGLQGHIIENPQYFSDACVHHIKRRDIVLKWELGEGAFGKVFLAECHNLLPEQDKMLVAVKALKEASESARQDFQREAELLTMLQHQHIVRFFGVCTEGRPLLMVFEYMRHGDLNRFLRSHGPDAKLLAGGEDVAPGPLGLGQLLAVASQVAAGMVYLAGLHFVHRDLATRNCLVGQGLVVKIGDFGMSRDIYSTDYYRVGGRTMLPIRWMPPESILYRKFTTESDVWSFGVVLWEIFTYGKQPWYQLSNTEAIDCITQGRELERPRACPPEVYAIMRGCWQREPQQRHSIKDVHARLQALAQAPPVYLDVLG
Assay [7] has the same target. Particulars: at 10 µM.
For assay [8], the target named is BDNF/NT-3 growth factors receptor (Homo sapiens) (UniProt Q16620). The note with it: at 1 µM.
Chain of BDNF/NT-3 growth factors receptor (Homo sapiens) (Q16620 32-822 limits assumed): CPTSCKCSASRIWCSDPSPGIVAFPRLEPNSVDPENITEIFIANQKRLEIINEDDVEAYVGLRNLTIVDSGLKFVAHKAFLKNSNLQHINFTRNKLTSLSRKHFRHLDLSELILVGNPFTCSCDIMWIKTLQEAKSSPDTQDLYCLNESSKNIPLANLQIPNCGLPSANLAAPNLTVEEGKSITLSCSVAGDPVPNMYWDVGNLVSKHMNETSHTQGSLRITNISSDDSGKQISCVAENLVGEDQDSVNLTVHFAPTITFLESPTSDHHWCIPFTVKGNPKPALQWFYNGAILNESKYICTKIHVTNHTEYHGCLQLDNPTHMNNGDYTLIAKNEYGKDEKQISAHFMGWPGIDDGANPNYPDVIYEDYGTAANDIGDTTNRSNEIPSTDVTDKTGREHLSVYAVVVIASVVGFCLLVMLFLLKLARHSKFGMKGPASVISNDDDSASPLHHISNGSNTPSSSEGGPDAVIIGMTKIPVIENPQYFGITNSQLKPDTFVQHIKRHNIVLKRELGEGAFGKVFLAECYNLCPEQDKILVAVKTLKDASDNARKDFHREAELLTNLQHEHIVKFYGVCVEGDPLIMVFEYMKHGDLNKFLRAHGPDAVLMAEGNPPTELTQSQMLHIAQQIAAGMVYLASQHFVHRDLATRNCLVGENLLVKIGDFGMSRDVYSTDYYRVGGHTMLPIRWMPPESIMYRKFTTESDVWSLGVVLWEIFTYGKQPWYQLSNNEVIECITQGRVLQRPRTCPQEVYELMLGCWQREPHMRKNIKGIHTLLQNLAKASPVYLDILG
The target of assay [9] is T3, Tyrosine-protein kinase Tec (Homo sapiens) (UniProt P42680).
T3 sequence (whole entry): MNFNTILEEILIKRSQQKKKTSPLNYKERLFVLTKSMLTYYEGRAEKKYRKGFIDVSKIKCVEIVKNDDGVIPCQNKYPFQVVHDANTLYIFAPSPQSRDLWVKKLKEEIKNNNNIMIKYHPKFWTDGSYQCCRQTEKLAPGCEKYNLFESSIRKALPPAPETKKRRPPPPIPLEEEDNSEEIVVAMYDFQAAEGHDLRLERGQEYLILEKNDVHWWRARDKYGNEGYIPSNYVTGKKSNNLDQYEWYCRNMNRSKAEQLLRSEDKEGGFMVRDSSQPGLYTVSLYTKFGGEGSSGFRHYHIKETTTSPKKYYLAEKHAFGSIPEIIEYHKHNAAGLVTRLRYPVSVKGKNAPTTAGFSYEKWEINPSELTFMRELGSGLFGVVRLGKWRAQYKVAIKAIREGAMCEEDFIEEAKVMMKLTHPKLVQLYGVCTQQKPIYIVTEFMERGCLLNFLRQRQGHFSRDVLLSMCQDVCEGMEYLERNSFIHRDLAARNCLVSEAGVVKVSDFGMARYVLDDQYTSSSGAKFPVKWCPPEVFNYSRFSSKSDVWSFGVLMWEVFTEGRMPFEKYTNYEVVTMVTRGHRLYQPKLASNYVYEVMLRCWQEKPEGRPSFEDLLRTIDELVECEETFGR
Particulars: at 1 µM.

The target in assay [10] is T3, Tyrosine-protein kinase Tec (Homo sapiens). The note with it: at 10 µM.

Chain of Angiopoietin-1 receptor (Homo sapiens) (Q02763 whole entry): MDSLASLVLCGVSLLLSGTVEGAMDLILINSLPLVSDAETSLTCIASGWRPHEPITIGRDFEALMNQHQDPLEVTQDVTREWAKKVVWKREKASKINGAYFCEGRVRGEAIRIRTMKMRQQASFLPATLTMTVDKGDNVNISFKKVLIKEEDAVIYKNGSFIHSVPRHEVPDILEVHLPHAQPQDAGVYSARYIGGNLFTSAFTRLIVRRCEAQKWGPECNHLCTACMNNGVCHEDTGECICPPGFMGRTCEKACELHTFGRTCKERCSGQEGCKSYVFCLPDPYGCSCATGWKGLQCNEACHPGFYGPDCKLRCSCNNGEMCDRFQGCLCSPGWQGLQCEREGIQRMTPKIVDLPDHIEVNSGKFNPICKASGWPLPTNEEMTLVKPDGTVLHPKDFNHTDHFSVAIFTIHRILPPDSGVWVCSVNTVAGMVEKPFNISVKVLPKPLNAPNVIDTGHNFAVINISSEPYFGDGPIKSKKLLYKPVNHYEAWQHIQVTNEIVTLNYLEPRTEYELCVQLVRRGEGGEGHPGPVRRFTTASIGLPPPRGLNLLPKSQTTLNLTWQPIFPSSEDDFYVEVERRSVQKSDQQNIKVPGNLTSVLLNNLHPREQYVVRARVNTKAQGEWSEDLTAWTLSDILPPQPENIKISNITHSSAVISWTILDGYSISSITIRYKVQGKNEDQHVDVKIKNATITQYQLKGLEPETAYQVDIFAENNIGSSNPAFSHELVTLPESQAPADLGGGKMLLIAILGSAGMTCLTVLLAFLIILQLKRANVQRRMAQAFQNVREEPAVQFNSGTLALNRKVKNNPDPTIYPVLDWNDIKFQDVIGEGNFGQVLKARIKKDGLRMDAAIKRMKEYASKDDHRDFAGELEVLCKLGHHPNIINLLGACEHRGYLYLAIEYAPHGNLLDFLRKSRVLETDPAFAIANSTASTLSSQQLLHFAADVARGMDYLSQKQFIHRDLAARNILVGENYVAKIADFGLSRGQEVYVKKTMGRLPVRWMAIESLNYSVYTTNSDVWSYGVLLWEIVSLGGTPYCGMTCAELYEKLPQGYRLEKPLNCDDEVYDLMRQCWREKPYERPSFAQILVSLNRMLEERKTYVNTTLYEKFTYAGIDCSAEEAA

As for `Nc1ncnc2c1c(-c1ccc(Oc3ccccc3)cc1)cn2C1CCCC1`, the residual activity stood at 94% in assay [1]; 86% in [2]; 93% in assay [3]; 12% in assay [4]; 3% in assay [5]; 26% in [6]. Moreover, the residual activity is -1% in assay [7] and 44% in assay [8].
For the compound `CC(C)(C)c1nc2c3ccc(F)cc3c3c(=O)[nH]ccc3c2[nH]1`, the residual activity in [1] was found to be 42%; in assay [2] it was 60%; in assay [4], 78%; in assay [5], 64%; in assay [6] it was 3%; in assay [7], 6%. The residual activity in [8] worked out at 71%.
Consider `CC(C)c1nn(-c2c(Cl)cccc2Cl)c2nc(Cc3ccc(OCCO)cc3)[nH]c(=O)c12`, for which the residual activity in assay [1] was 91%; in assay [2], 94%; in assay [3], 79%; in [9], 90%; in assay [10], 85%; in assay [5] it was 86%. Moreover, the residual activity was found to be 87% in [6] and 74% in assay [7].
Regarding `CCCCc1c(-c2ccc(OC)cc2)[nH]c2nccnc12`, the residual activity in [1] stood at 63%; in assay [2] it was 81%; in assay [9] it was 51%; in assay [10] it was 11%; in [4], 105%; in assay [5] it was 82%. The residual activity in [6] was 61%; in assay [7], 57%; in assay [8], 70%.
For `O=C1Nc2ccc(Cl)cc2/C1=C/c1cc(Cl)c(O)c(Cl)c1`, the residual activity in assay [1] was 95%; in assay [2], 78%; in assay [3], 57%; in assay [9] it was 89%; in [10], 70%; in assay [4] it was 75%. Also, the residual activity in [5] was 51%; in assay [6], -1%; in assay [7] it was 2%; in [8] it was 38%.
For `CCOC(=O)c1c(C)[nH]c(/C=C2\C(=O)Nc3ccccc32)c1C`, the residual activity worked out at 93% in assay [1]; 83% in assay [2]; 97% in assay [3]; 88% in [9]; 92% in assay [10]; 13% in assay [6]. Further, the values for the residual activity in assay [7] and in [8] were 32% and 73%, respectively.
Turning to `CCCCc1c(-c2ccc(O)cc2)[nH]c2nccnc12`, the residual activity in [1] came to 58%; in assay [2] it was 59%; in assay [3], 85%; in assay [6], 61%; in assay [7] it was 12%; in assay [8] it was 67%.
With `CC(C)(C)n1nc(Cc2cccc3ccccc23)c2c(N)ncnc21`, the residual activity is 96% in assay [1]; 90% in [2]; 53% in assay [9]; 10% in assay [10]; 71% in assay [4]; 28% in assay [5]. The figures for the residual activity in assay [6], in assay [7] and in assay [8] were 80%, 17% and 45%, respectively.
For the compound `Nc1ncnc2c1cnn2-c1ccccc1`, the residual activity was 92% in [1]; 87% in [2]; 99% in [9]; 90% in assay [10]; 73% in assay [4]; 102% in assay [5]. For the same compound, the residual activity in assay [6] is 91%; in assay [7] it was 83%.
In the case of `O=S(=O)(NCCNC/C=C/c1ccc(Br)cc1)c1cccc2cnccc12`, the residual activity came out at 100% in [1], 67% in assay [2], 69% in [5] and 78% in assay [7].
On to `O=C(NC(NC(=S)Nc1ccc(F)c([N+](=O)[O-])c1)C(Cl)(Cl)Cl)C(c1ccccc1)c1ccccc1` (stereo not given), for which the residual activity in [1] stood at 87%; in assay [2] it was 103%; in [3] it was 101%; in assay [9] it was 102%; in assay [10], 62%; in assay [5], 82%. The residual activity in [6] is 87%; in assay [7], 52%; in assay [8] it was 91%.
Take `O=C1C(Cl)=C(N2C(=O)CCC2=O)C(=O)c2ccccc21`: the residual activity in assay [1] is 101%; in assay [2], 79%; in assay [3], 80%; in assay [9], 90%; in assay [10], 79%; in assay [5] it was 71%. Further, the results for the residual activity in [6], in assay [7] and in [8] were 89%, 68% and 85%, respectively.
For the compound `O=C1Cc2c([nH]c3ccc(Br)cc23)-c2ccccc2N1`, the residual activity in [1] turned out to be 87%; in [2] it was 49%; in [3], 76%; in [9] it was 92%; in assay [10], 55%.
For `CC(C)N(CCC(=O)c1ccc2ccccc2c1)Cc1ccccc1`, the residual activity in [1] came out at 81%; in assay [2], 78%; in assay [10], 73%.
With `Nc1n[nH]c2nc3ccccc3nc12`, the residual activity in [1] was found to be 85%; in assay [2] it was 87%; in assay [3], 71%; in assay [9], 81%; in [10], 86%; in assay [6], 86%. The figures for the residual activity in [7] and in assay [8] were 67% and 84%, respectively.
For the compound `COc1ccc(Cl)cc1NC(=O)Nc1cc(C)nc2ccccc12`, the residual activity was 95% in assay [1]; 87% in [2]; 88% in assay [3]; 93% in assay [9]; 55% in assay [10]; 100% in assay [6]. Moreover, the residual activity in assay [7] came to 60%.
With `Cn1sc(=O)n(Cc2ccccc2)c1=O`, the residual activity was found to be 63% in assay [1]; 80% in [2]; 84% in assay [3]; 97% in assay [9]; 75% in [10]; 81% in [6]. Moreover, in [7], the residual activity amounted to 68%.
As to `COc1cc2c(cc1OC)-c1n[nH]c(Nc3cccc(F)c3)c1C2`, the residual activity in assay [1] came to 77%; in assay [2], 68%; in assay [9], 63%; in assay [10], 18%; in assay [5] it was 74%; in [6], 69%. The residual activity in assay [7] was 6%; in assay [8], 56%.
For the compound `c1ccc(-c2cnc(Nc3ccc(OCCN4CCCC4)cc3)s2)cc1`, the residual activity in assay [1] stood at 100%; in [2], 78%; in assay [3] it was 74%; in assay [4], 114%; in [5], 60%; in [6], 24%. Besides, the residual activity in assay [7] is 3%; in assay [8], 45%.
On to `O=C(CCCc1ccc(-c2ccccc2F)cc1)Nc1ccc(O)cc1`, for which the residual activity in [1] worked out at 103%; in [2] it was 99%; in assay [9] it was 93%; in [10], 79%; in assay [4] it was 83%; in assay [5] it was 96%. Further, the residual activity in assay [6] was determined as 102%; in [7], 54%; in assay [8], 93%.
`NC(=O)Nc1sc(-c2ccc(F)cc2)cc1C(N)=O`: the residual activity in [1] was found to be 62%; in assay [2], 27%; in [3], 54%; in assay [4] it was 82%; in assay [5], 21%; in assay [8] it was 27%.
On to `CCCC(=O)Oc1ccc2[nH]c(C(=O)c3cc4ccccc4[nH]3)cc2c1`, for which the residual activity in assay [1] was 93%; in assay [2], 82%; in assay [3] it was 96%; in [9] it was 85%; in assay [10], 94%; in [4] it was 78%. The residual activity in assay [5] worked out at 49%; in assay [6], 87%; in [7] it was 87%.
Turning to `CCN(CC)CCNC(=O)c1c(C)[nH]c(/C=C2\C(=O)Nc3ccc(Cl)cc32)c1C`, the residual activity in assay [1] was found to be 8%; in assay [2], 0%; in assay [3], 26%; in assay [9], 78%; in assay [10], 29%; in assay [4], 56%. Further, the residual activity was 19% in assay [5], -1% in assay [6], 0% in assay [7] and 40% in assay [8].
`O=C1NC(=O)C(c2cn(CCCO)c3ncccc23)=C1c1cnccn1`: the residual activity in assay [1] worked out at 97%; in assay [2], 84%; in [3] it was 59%; in assay [9] it was 91%; in [10] it was 73%; in assay [4] it was 95%. For the same compound, the residual activity in [5] worked out at 94%; in assay [6] it was 80%; in assay [7] it was 64%; in assay [8] it was 87%.
For the compound `O=c1cc(N2CCNCC2)oc2c(-c3ccccc3)cccc12`, the residual activity in assay [1] was found to be 101%; in assay [2], 93%; in assay [3], 82%; in assay [10], 80%; in assay [4], 69%; in [5], 78%.
Turning to `CC(C)[C@H](CO)Nc1nc(Nc2cc(N)cc(Cl)c2)c2ncn(C(C)C)c2n1`, the residual activity in [1] is 86%; in assay [2], 66%; in assay [3], 90%; in [9] it was 61%; in [10] it was 13%; in assay [4], 100%. Also, the residual activity was 52% in [5], 5% in assay [6] and 0% in assay [7].
